# Screening results from PubChem BioAssay.
# The list is not random: actives were taken first. Their share in the collection is about 2.4%.
# D2 antagonist = antagonizes the human D2 dopamine receptor; HEK293 TREx D2 cells, calcium flux, dopamine EC80; inhibition, % at 10 µM; P14416; actives 2% (n = 340,000); in the data active = inhibition above about 30%; inactive = below that, where a call was filed
# Target sequence (P14416 whole entry, looked up): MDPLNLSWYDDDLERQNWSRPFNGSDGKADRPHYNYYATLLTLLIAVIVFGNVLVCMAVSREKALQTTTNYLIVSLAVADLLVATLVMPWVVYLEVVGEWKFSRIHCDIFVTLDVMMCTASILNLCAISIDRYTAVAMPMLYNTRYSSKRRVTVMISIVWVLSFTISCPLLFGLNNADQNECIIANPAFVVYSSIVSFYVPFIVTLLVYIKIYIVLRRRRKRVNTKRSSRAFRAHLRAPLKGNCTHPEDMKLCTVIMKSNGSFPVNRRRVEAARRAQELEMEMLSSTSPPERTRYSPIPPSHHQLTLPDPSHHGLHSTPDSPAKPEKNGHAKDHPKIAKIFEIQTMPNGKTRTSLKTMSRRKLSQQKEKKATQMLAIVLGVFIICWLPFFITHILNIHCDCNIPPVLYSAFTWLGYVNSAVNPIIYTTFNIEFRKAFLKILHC
#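 Dopamine at EC80 is the agonist stimulus; test compounds precede it by 180 s. Calcium flux read kinetically in a force-coupled, inducible HEK293 T-REx D2 cell line.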
# D2 PAM-1 = positive allosteric modulators of human D2 dopamine receptor | P14416 | HEK293 T-REx D2, calcium flux, EC20 dopamine potentiation | potentiation, % at 10 µM | actives 0.34% (n = 340,000) | AID 485347;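 active = potentiation over 3 SD above the plate norm, cut at about 30% in these data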
#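 Calcium flux readout, no-wash dye, 1 read/s. Inducible HEK293 Trex D2 line, overnight 30 C. Compound alone 180 s (agonist flags), then EC20 dopamine, another 180 s to score potentiation.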
# D2 ag-1 = agonists of human D2 dopamine receptor; activation, % at 2 µM; AID 485358; P14416; HEK293 T-REx D2 cells, calcium flux agonist mode; actives 0.53% (n = 340,000);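 active = activation over 3 SD above normal in the single-dose calcium agonist read, cut at about 30% in these data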
#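 Tetracycline-induced HEK293 T-REx cells with force-coupled D2 receptor, plated overnight at 30 C, loaded with no-wash calcium dye. After a 10 s baseline, compound was pin-added and calcium flux read kinetically for 180 s; calcium rises flagged agonists.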
# D2 PAM-2 = potentiates the human D2 dopamine receptor allosterically; P14416; DiscoveRx D2 beta-arrestin cells, luminescence, 90 min; 100% = 57 uM dopamine signal; potentiation, % (concentration not given with the values); actives 0.23% (n = 360,000); AID 624464; in the data active = potentiation above about 50%; inconclusive = mostly about 30% to 49%
#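 PathHunter beta-arrestin assay in DiscoveRx D2 cells. Compounds were added with an EC20 of dopamine (50 nM final) for 90 min at 37 deg C. Luminescence was read 1 h after detection reagent, with 57 uM dopamine as the EC100 control.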
# D2 ag-2 = human D2 receptor agonism in beta-arrestin assay. P14416. DiscoveRx PathHunter D2 beta-arrestin, luminescence, 90 min; 100% = 57 uM dopamine signal. activation, % (test concentration not listed). actives 0.084% (n = 360,000). AID 624465; in the data active = activation above about 40%; inconclusive = between about 15% and that limit
#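 DiscoveRx PathHunter D2 beta-arrestin cells (2,100/well) attached overnight, then compound-stimulated 90 min at 37 C in HBSS/10 mM HEPES/0.1% Tween-20 buffer; beta-galactosidase complementation read by luminescence after 1 h at ambient temperature. Dopamine 57 uM final (EC100) as control.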
# D3 arrestin ag = confirmation of human D3 dopamine receptor agonists, beta-arrestin; shares compounds with D2 ag-1; DiscoveRx D3 beta-arrestin cells, luminescence, 90 min; Potency, µM (doses to about 76.9 µM), usual class: activators; actives 4% (n = 2,300); also: nearly all actives have a fitted effect of over 70% in size
# D2 ag-3 = activates human D2 dopamine receptor in D3 counterscreen. shares compounds with D2 ag-1. DiscoveRx PathHunter D2 beta-arrestin, luminescence, 90 min; response scale: percent relative to full dopamine signal. Potency, µM (highest dose often 76.9 µM), hits mostly activators. actives 5.9% (n = 2,300); also: nearly all actives have a fitted effect of over 70% in size
# Numbers stand for hits; - = inactive; ? = inconclusive; . = no result given; ! = repeats disagree. Unless noted, calls follow the shape of the dose curve; as a rule, active = well fitted activation curve with a large enough effect; inconclusive = small, poorly fitted or top-dose-only effect; inactive = flat fitted curve, though single readings scatter.
SMILES,D2 antagonist,D2 PAM-1,D2 ag-1,D2 PAM-2,D2 ag-2,D3 arrestin ag,D2 ag-3
O=c1c2ccccc2nc(/C=C\c2ccc(F)cc2)n1-c1ccccc1F,.,-,-,.,.,.,.
O=C(CN1CC=C(c2ccccc2)CC1)NC(=O)NCc1ccco1,39.6,-,54.1,-,-,-,-
CC(C)C[C@H]1C(=O)N2CCC[C@H]2[C@]2(O)O[C@](NC(=O)[C@@H]3C=C4c5cccc6[nH]cc(c56)C[C@H]4N(C)C3)(C(C)C)C(=O)N12,72.0,-,76.1,?,106.3,?,1µM
Cn1c(=O)oc2cc(S(=O)(=O)NCCN3CCN(c4ccccc4)CC3)ccc21,65.2,-,71.5,-,-,-,?
CC(=O)OC1(c2ccccc2)CCN(C2CCCCC2)CC1C (stereo unspecified),53.2,-,66.6,-,-,-,-
COc1ccccc1N1CCN(Cc2c(F)cccc2Cl)CC1,-,-,-,-,-,.,.
CCCC(=O)NC1=C(N2CC2)C(=O)C(NC(=O)CCC)=C(N2CC2)C1=O,.,.,.,-,-,.,.
C[C@]12CCC(=O)C[C@H]1CC[C@@H]1[C@@H]2CC[C@]2(C)[C@@H](O)CC[C@@H]12,-,-,-,.,.,.,.
N#CC1=C(N)Oc2c(c(=O)oc3ccccc23)C1c1ccncc1 (stereo unspecified),-,-,-,-,-,.,.
CC1CCCN(c2ccc(C(=O)N3CCC4(CC3)OCCO4)cc2[N+](=O)[O-])C1 (stereo unspecified),-,-,-,-,-,.,.
COc1c2c(cc3c1OCO3)CC[N+](C)=C2,-,-,-,-,-,-,-
COC(=O)C1=C(c2ccc(F)cc2OCc2ccccc2)C[C@@H]2CC[C@H]1N2C(=O)NCc1ccccc1Br,-,-,-,-,-,-,-
COC(=O)C1=C(c2ccc(F)cc2OCc2ccccc2)C[C@@H]2CC[C@H]1N2C(=O)NCc1ccccc1C(F)(F)F,-,-,-,-,-,.,.
O=C(c1ccc(CS(=O)(=O)c2ccccc2)o1)N1CCC2(CC1)OCCO2,-,-,-,-,-,.,.
NC1CCc2cc(O)c(O)cc2C1 (stereo unspecified),100.7,-,90.6,103.1,100.0,0.0224µM,0.0141µM
Cc1ccc(NC(=O)N(Cc2ccc3c(c2)OCO3)C2CCN(Cc3ccccc3)CC2)cc1Cl,.,.,-,.,.,.,.
CN1CCN(Cc2ccc(Br)s2)CC1,-,-,-,-,-,.,.
Cc1cccc(N2C(=O)NC(=O)/C(=C\C=C\c3ccco3)C2=O)c1,-,-,-,-,-,-,-
CCC(=NCc1ccco1)c1c(O)n(-c2ccccc2C)c(=O)[nH]c1=O,-,-,-,-,-,-,-
O=C1NC(=S)N(c2ccc(Cl)cc2)C(=O)/C1=C/N1CCN(C(=O)c2ccco2)CC1,-,-,-,-,-,-,-
COc1ccccc1N1CCN(Cc2ccccc2)CC1,96.6,-,31.3,-,-,-,-
CC(C)COC(=O)N1Cc2ccccc2-n2nncc2C1,.,.,.,-,-,.,.
O=C(CCN1CC=C(c2ccccc2)CC1)NCc1ccccc1,.,.,.,-,-,.,.
COc1ccccc1N1CCN(Cc2ccc(Br)s2)CC1,84.9,-,60.6,-,-,-,-
c1cc2c(cc1N1CCCCC1)C1CC2CCN1 (stereo unspecified),.,.,.,-,-,.,.
SMILES,D2 antagonist,D2 PAM-1,D2 ag-1,D2 PAM-2,D2 ag-2,D3 arrestin ag,D2 ag-3
COC(=O)C1C2c3ccccc3C(c3ccccc32)C1(C)C(=O)OC (stereo unspecified),.,.,.,-,-,.,.
O=C(NC1CCCCC1)N1Cc2ccccc2-n2nncc2C1,.,.,.,-,-,.,.
CC[C@@H](CO)NC(=O)[C@@H]1C=C2c3cccc4c3c(cn4C)C[C@H]2N(C)C1,47.5,-,54.2!,-,-,?,-
O=[N+]([O-])c1cccc2c([N+](=O)[O-])cccc12,-,-,-,-,-,-,-
CCC1(CCC(C)C)C(=O)NC(=S)NC1=O,.,.,.,-,-,.,.
CN1C(=O)/C(=C\c2ccc(N3CCCCC3)o2)C(=O)NC1=S,-,-,33.4,-,-,-,-
Cc1ccc(OCC(=O)N2CCN(Cc3ccc(F)cc3)CC2)cc1,.,-,-,.,.,.,.
COc1cccc(C2CCN(CC(=O)Nc3cc(Cl)ccc3OC)CC2O)c1 (stereo unspecified),-,-,-,-,-,.,.
CCC(CO)NC(=O)C1C=C2c3cccc4[nH]cc(c34)CC2N(C)C1 (stereo unspecified),81.0,-,84.3,?,113.5,2.82µM,7.08µM
CN(C)P(=O)(N(C)C)N1CC1,.,.,.,-,-,.,.
